± gives the standard deviation of the averaged measurements. About 5,400 targets were measured; listed, in parts, are those with the largest changes and a random draw of the rest.

Our source for the NP40-soluble protein abundance values is the supplement of paper PMC6411743.

Compound in the assay: Nc1nc2c(ncn2[C@@H]2O[C@H](COP(=O)(O)OP(=O)(O)OP(=O)(O)O)[C@@H](O)[C@H]2O)c(=O)[nH]1 [guanosine triphosphate]
Put plainly: NP40-soluble protein abundance relative to vehicle (solubility fold change) (ratio); higher = more soluble protein in presence of GTP. As for the experimental part: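 Solubility proteome profiling in Jurkat crude lysate. Lysate was treated with Mg-GTP (0.1-10 mM) for 10 min at room temperature and 3 min at 37 °C, then solubilised with 0.8% NP40 and benzonase, followed by ultracentrifugation. Proteins were quantified by TMT10 LC-MS/MS; the value is the NP40-soluble abundance relative to the NP40-processed vehicle, from 3 independent experiments.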

UniProt Q96FV9, sequence (Q96FV9 whole entry, one chain of several): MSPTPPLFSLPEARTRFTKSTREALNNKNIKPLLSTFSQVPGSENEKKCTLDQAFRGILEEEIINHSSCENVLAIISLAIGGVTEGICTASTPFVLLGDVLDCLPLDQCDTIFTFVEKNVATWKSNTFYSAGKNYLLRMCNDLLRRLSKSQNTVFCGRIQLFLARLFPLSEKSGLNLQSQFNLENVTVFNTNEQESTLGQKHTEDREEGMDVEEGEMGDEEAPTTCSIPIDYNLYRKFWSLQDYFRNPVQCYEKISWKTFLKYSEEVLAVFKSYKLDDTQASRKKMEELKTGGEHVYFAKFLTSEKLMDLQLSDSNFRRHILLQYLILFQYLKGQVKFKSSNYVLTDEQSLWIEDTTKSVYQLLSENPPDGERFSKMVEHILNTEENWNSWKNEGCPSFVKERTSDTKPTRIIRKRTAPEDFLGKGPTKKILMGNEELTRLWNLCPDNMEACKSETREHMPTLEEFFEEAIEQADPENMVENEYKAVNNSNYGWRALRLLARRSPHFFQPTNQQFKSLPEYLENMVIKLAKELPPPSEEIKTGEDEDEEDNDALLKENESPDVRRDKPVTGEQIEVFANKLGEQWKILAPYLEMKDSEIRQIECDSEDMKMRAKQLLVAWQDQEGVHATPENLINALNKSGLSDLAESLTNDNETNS
UniProt P51957, sequence (P51957 whole entry, looked up, one chain of several): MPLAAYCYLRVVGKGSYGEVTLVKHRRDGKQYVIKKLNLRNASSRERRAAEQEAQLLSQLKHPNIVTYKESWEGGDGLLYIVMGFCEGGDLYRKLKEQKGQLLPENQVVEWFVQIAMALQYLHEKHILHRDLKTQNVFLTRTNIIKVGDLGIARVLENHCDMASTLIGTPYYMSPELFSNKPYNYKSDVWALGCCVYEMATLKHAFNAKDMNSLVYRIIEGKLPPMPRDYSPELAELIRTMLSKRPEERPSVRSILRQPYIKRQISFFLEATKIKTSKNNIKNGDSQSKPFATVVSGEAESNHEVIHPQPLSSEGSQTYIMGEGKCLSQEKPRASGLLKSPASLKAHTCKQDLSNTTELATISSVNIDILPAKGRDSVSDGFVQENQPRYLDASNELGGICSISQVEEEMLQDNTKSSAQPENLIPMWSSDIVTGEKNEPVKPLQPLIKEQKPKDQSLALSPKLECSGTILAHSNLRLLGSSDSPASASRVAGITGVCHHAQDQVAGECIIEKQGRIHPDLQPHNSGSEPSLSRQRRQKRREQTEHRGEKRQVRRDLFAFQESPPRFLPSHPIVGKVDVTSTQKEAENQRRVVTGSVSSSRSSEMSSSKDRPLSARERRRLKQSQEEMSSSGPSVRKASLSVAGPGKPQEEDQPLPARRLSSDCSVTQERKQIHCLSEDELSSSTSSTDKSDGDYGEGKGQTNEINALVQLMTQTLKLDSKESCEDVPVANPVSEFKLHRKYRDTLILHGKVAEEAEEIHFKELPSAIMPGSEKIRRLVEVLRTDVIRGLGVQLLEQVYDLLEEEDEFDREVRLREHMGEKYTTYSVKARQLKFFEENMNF
UniProt Q16881, sequence (Q16881 whole entry, one chain of several): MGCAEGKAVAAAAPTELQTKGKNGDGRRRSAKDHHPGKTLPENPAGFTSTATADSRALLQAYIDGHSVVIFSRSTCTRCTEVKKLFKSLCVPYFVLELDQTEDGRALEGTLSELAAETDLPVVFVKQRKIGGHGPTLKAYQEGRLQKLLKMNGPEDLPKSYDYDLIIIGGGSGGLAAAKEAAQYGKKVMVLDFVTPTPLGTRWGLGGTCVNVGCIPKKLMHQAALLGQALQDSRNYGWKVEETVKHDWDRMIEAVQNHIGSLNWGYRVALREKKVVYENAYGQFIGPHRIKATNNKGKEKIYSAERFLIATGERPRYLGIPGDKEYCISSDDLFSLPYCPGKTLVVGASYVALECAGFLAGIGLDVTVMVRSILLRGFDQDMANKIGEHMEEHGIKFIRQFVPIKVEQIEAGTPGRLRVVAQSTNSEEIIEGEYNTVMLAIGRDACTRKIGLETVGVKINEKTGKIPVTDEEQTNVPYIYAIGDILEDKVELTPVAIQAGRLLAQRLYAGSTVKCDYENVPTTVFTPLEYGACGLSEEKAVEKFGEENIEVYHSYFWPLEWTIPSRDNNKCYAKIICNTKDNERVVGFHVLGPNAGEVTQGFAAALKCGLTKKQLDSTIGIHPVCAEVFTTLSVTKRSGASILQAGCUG
UniProt Q15283, sequence (Q15283 whole entry, one chain of several): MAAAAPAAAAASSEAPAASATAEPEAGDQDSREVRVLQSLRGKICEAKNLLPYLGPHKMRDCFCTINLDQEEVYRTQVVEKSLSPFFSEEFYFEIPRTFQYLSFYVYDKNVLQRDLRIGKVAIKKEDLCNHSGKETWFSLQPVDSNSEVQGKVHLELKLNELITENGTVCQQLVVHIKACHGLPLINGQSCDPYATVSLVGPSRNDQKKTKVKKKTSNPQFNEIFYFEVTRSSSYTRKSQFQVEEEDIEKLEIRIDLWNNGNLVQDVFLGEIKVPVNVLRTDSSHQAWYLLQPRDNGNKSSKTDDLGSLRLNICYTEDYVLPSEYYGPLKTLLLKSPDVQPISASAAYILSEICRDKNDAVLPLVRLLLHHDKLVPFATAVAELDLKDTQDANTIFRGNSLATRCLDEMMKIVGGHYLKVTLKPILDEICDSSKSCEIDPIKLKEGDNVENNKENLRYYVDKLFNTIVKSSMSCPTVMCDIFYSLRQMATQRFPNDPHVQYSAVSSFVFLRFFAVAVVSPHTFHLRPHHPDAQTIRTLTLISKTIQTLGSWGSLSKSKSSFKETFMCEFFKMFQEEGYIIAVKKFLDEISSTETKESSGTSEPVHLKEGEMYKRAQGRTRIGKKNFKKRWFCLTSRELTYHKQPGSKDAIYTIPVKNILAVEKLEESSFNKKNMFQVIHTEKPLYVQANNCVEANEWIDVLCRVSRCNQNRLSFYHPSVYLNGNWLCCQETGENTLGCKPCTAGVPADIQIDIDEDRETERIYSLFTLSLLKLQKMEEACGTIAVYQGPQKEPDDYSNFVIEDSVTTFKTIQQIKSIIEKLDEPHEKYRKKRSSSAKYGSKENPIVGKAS
UniProt Q9NUM4, sequence (Q9NUM4 whole entry, one chain of several): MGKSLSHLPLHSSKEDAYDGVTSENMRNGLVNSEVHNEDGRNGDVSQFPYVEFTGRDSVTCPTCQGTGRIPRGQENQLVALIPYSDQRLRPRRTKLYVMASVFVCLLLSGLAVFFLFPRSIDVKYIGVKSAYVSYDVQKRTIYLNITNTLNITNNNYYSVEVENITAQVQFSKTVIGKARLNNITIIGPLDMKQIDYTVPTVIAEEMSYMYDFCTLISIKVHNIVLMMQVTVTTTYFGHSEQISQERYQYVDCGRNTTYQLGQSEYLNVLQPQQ

Turning to F2Z3N7|C9JZ87|Q9NUM4 (UniProt Q9NUM4), the NP40-soluble protein abundance is, setting by setting: (concentration: 0.1mM) 0.98 ± 0.036; (concentration: 0.5mM) 0.932 ± 0.076; (concentration: 1mM) 1.15 ± 0.077; (concentration: 2mM) 1.06 ± 0.048; (concentration: 4mM) 0.84 ± 0.18; (concentration: 6mM) 0.949 ± 0.045. The NP40-soluble protein abundance (concentration: 8mM) came out at 0.989 ± 0.051 and the NP40-soluble protein abundance (concentration: 10mM) is 0.969 ± 0.078.

In the case of E7EX48|P51957|P51957-3 (UniProt P51957), the NP40-soluble protein abundance is, setting by setting: (concentration: 0.1mM) 1.01 ± 0.097; (concentration: 0.5mM) 0.987 ± 0.21; (concentration: 1mM) 0.961 ± 0.21; (concentration: 2mM) 1.01 ± 0.2; (concentration: 4mM) 0.986 ± 0.21; (concentration: 6mM) 0.957 ± 0.23. Besides, the NP40-soluble protein abundance by setting is: (concentration: 8mM) 0.985 ± 0.25; (concentration: 10mM) 1.06 ± 0.25.

For A0A087WWS1|Q96FV9 (UniProt Q96FV9), the NP40-soluble protein abundance was 1.1 ± 0.016 (concentration: 0.1mM); 1.24 ± 0.086 (concentration: 0.5mM); 1.41 ± 0.19 (concentration: 1mM); 1.76 ± 0.41 (concentration: 2mM); 2.08 ± 0.62 (concentration: 4mM); 2.26 ± 0.76 (concentration: 6mM). Further, the NP40-soluble protein abundance reads like this: (concentration: 8mM) 2.37 ± 0.83; (concentration: 10mM) 2.4 ± 0.91.

As for “A0A087WSW9|A0A087WSY9|E9PIR7|F8W809|Q16881|Q16881-2|Q16881-3|Q16881-4|Q16881-5|Q16881-6 (UniProt Q16881)”, the NP40-soluble protein abundance by setting is: (concentration: 0.1mM) 0.99 ± 0.03; (concentration: 0.5mM) 1.01 ± 0.041; (concentration: 1mM) 0.918 ± 0.026; (concentration: 2mM) 0.928 ± 0.049; (concentration: 4mM) 0.88 ± 0.037; (concentration: 6mM) 0.9 ± 0.041. For the same target, the NP40-soluble protein abundance by setting is: (concentration: 8mM) 0.847 ± 0.022; (concentration: 10mM) 0.854 ± 0.059.

Regarding “A0A0A0MSJ9|Q15283|Q15283-2 (UniProt Q15283)”, the NP40-soluble protein abundance worked out at 1.05 ± 0.057 (concentration: 0.1mM); 1.07 ± 0.065 (concentration: 0.5mM); 0.985 ± 0.018 (concentration: 1mM); 0.998 ± 0.04 (concentration: 2mM); 1.01 ± 0.054 (concentration: 4mM); 0.967 ± 0.048 (concentration: 6mM). The NP40-soluble protein abundance worked out at 0.94 ± 0.067 (concentration: 8mM) and 0.927 ± 0.13 (concentration: 10mM).
